HSF1 inhib = HSF1 inhibition | NIH3T3-HGL HSE-luciferase, MG132-induced, luminescence 8 h; active compounds read low | activity change, negative = inhibition, % at 7.5 µM (by protocol) | 300,000 tested, 0.77% active;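 active = more than half of replicate wells show activity change below -50%, luminescence cut by over half; inconclusive = some wells, but at most half, below -50%; inactive = no replicate well below -50%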;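 note: luciferase reports HSF-1 transcriptional activity via heat shock element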
HSF1 activator = increases HSF-1 driven luciferase reporter signal | NIH3T3-HGL HSF-1 luciferase reporter, MG132, 8 h; 100% = twice DMSO control signal | activation, % at 9 µM | 300,000 tested, 1.7% active | AID 504408;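 active = mean replicate activation of at least 50% with a set share of replicates each reaching 50%; inconclusive = only one of those two conditions met; inactive = mean below 50% and too few replicates reaching it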
LMP1 NFkB inh = inhibitors of Epstein-Barr LMP1-induced NF-kappaB reporter; LMP1-induced NF-kappaB luciferase reporter cells, luminescence; inhibition, % at 12.5 µM; 350,000 tested, 0.69% active; in the data active = inhibition above about 41%; inconclusive = no clear call, values can overlap the other calls
TROY NFkB inh = inhibitors of TROY-dependent NF-kB signaling | inhibition, % at 10 µM | Q293 LMP1-TROYcd NF-kB luciferase reporter, 4 h | 360,000 tested, 0.98% active;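 active = compounds whose plate-normalised and pattern-corrected inhibition of the luciferase reporter signal at the single screening dose is 50% or more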
LGR2 inh = blocks bursicon-induced cAMP signaling via Drosophila LGR2; HEK293 LGR2, CRE-luciferase, bursicon-stimulated, 4 h; inhibition, % at 9.99 µM; 380,000 tested, 0.35% active;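 active = drop in luminescence signal, shown as inhibition above about 50% in the replicate tests, limit read from the data, passing the limit was not always enough; inconclusive = probably only some replicates passing the limit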;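 note: agonist challenge used bursicon conditioned medium at about half maximal strength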
TWEAK-Fn14 inh = TWEAK-Fn14 signaling inhibition. TWEAK-stimulated Fn14 reporter cells, luciferase luminescence, 8 h. 360,000 tested, 2% active. AID 1159606. inhibition, % at 10 µM; in the data active = inhibition above about 50%
Hits are given with their value; n = inactive; u = inconclusive; x = not tested or not shown. A selection: hits, their analogues and other compounds. The true share with any hit is near 3.6%.

SMILES | HSF1 inhib | HSF1 activator | LMP1 NFkB inh | TROY NFkB inh | LGR2 inh | TWEAK-Fn14 inh
O=C(/C=C/Nc1ccc(Nc2ccccc2)cc1)c1cccs1 | n | n | n | n | n | n
CC(NC(=O)c1ccc(F)cc1)C(c1cccs1)N1CCN(C)CC1 (stereo unspecified) | n | n | n | n | n | n
O[C@H]1C[C@H](c2ccc(Cl)cc2)N(CC2CCCCC2)C[C@@H]1n1cc(-c2ccc(F)cc2)nn1 | x | x | n | n | n | n
COCCn1c(C)cc(C(=O)COC(=O)CNC(=O)c2ccccc2)c1C | n | n | n | 54 | n | 63
COc1ccccc1OCc1nnc(SCCN2CCOCC2)o1 | n | 58.2 | n | n | x | n
CSc1ccc(S(=O)(=O)N2CCC(C(=O)NCCCn3ccnc3)CC2)cc1 | n | n | n | n | n | 83
O=C(C[C@H]1CC[C@H](NC(=O)C2CC2)[C@H](CO)O1)NCc1ccncc1 | x | x | x | x | n | x
O=C(CCCN1C(=O)/C(=C/c2ccccc2Cl)SC1=S)NNC(=O)c1ccc(Cl)cc1 | n | n | n | 66.3 | n | 53.3
C[C@H](CO)N1C[C@H](C)[C@H](CN(C)C(=O)c2ccncc2)OCCCC[C@H](C)Oc2ccc(NC(=O)c3ccccc3)cc2C1=O | x | x | x | x | n | x
C[C@H]1CCCCO[C@H](CN(C)Cc2ccc(C(F)(F)F)cc2)[C@@H](C)CN([C@@H](C)CO)C(=O)c2cc(N(C)C)ccc2O1 | x | x | x | x | n | x
COc1cccc(CNc2nc3ccccc3n2C(C)C)c1O | n | 182 | n | n | n | n
COc1ccc2c3c(n(C)c2c1)[C@H](CO)N(C(=O)CN1CCOCC1)CC31CN(C(=O)CC2CC2)C1 | x | x | x | x | n | x
Cc1cc(N)n2ncc(-c3ccccc3)c2n1 | n | n | n | n | x | n
COc1ccccc1N(CC(O)CN1CCCC1)S(=O)(=O)c1ccccc1 (stereo unspecified) | n | n | n | n | n | n
C[C@@H]1CCCCO[C@H](CN(C)Cc2ccc3c(c2)OCO3)[C@@H](C)CN([C@@H](C)CO)C(=O)c2cc(N(C)C)ccc2O1 | x | x | x | x | n | x
CC(C)(C)Nc1ncnc2c1cnn2-c1ccccc1 | n | n | n | 51 | n | n
S=C(NCc1ccccn1)Nc1ccc(Cl)cc1 | n | n | n | x | x | 72.4
CC(=O)Nc1ccc(N2C(=O)c3cccc4c(O)ccc(c34)C2=O)cc1 | n | n | n | n | n | n
CC=Cc1ccc2n(c1=O)C[C@@H]1[C@@H](CO)[C@H](C(=O)NCC3CC3)N(C(=O)CC3CC3)[C@H]21 (mixture of isomers) | x | x | x | x | n | x
O=C(NCCCl)NNc1c(Cl)cc(Cl)cc1Cl | x | x | n | 72 | n | 51
CCCNC(=O)N1CC2(CN(Cc3nccs3)C2)c2c([nH]c3cc(OC)ccc23)[C@H]1CO | x | x | x | x | n | x
O=C1/C(=C/c2ccc(N3CCOCC3)o2)SC(=Nc2ccccc2)N1CCc1c[nH]c2ccccc12 | n | n | n | n | x | 90
CN(/C(=N\S(=O)(=O)c1ccccc1)C(F)(F)F)c1ccccc1 | -56 | n | n | n | n | n
CN(CCCS(=O)(=O)[O-])c1ccc(/C=C/c2ccc3ccccc3[n+]2C)cc1 | n | n | n | n | n | n
CCCNC(=O)N[C@@H]1C=C[C@@H](CC(=O)NCCc2ccccc2)O[C@@H]1CO | x | x | x | x | n | x
SMILES | HSF1 inhib | HSF1 activator | LMP1 NFkB inh | TROY NFkB inh | LGR2 inh | TWEAK-Fn14 inh
O=C1N[C@@H](c2ccccc2)COC(=O)[C@@H](Cc2ccc(F)cc2)CC/C=C/C[C@@H]1CC(=O)N(CCO)Cc1ccccc1 | x | x | n | n | n | 59.5
Cc1ccc(C(=O)/C=C\Nc2ccc(C)c(C)c2)cc1 | n | 56 | n | n | n | n
COc1ccc(-c2c(C)nc3c(-c4ccc(F)cc4)cnn3c2N)cc1 | n | n | n | 55 | n | n
Cc1noc2ncnc(Sc3ccc(Br)cc3)c12 | n | 153 | n | 64 | 76 | 66
CCOC(=O)c1ccc2ncc(C(=O)OCC)c(Nc3ccc(N4CCOCC4)cc3)c2c1 | n | n | n | n | 55.5 | 53.0
CC(C)c1ccc(OCCCN2CCC(C(O)(c3ccccc3)c3ccccc3)CC2)cc1 | x | x | x | x | 102.8 | x
C[C@H](CO)N1C[C@H](C)[C@@H](CN(C)S(=O)(=O)c2cccs2)Oc2ccc(NC(=O)Cc3ccccc3)cc2CC1=O | x | x | x | x | n | x
Cc1noc(C)c1S(=O)(=O)N(C)C[C@@H]1Oc2ccc(NS(=O)(=O)c3cn(C)cn3)cc2CC(=O)N([C@H](C)CO)C[C@H]1C | x | x | x | x | n | x
C[C@H](CO)N1C[C@H](C)[C@H](CN(C)C(=O)Nc2ccc3c(c2)OCO3)OCCCC[C@H](C)Oc2ccc(NS(=O)(=O)c3ccccc3)cc2C1=O | x | x | x | x | n | x
C(=C\c1nc2ccccc2[nH]1)/c1ccccc1 | n | n | n | n | x | 74.7
C[C@H](CO)N1C[C@H](C)[C@H](CN(C)Cc2ccc3c(c2)OCO3)Oc2c(NC(=O)c3nc4ccccc4s3)cccc2C1=O | x | x | x | x | n | x
COc1ccc(C(=O)O/N=C(\N)c2ccc(OC)c(OC)c2)cc1 | n | 66 | n | n | n | n
COc1ccc(Cl)cc1NC(=O)CSc1nc2ccsc2c(=O)n1CC1CCC(C(=O)O)CC1 (stereo unspecified) | -60 | n | n | n | n | n
CCC[C@H](CN[C@@H](CNC)[C@H](C)O)NCCc1ccc(OC)cc1 | n | n | n | n | n | n
COCC(=O)Nc1ccc2c(c1)C(=O)N(C)[C@@H]1CC[C@H](CC(=O)NCCc3ccncc3)O[C@@H]1CO2 | x | x | x | x | n | x
CCOC(=O)N1CCC(N(CCN(C)C)C(=S)Nc2cccc(SC)c2)CC1 | n | n | n | n | n | n
COc1ccc(N=C2S/C(=C\c3ccc(OC(C)C(=O)O)c(OC)c3)C(=O)N2CCc2c[nH]c3ccccc23)cc1 (stereo unspecified) | n | n | n | 54 | n | n
CO[C@@H]1CN(C)C(=O)c2ccc(NC(=O)C3CCCCC3)cc2OC[C@@H](C)N(C(=O)c2ccccc2)C[C@H]1C | x | x | x | x | n | x
Cc1ccc(S(=O)(=O)NCC(=O)OCc2cc(=O)oc3c(C)c(C)ccc23)cc1C | x | x | n | n | n | n
CC(=O)N1CCN(c2cc(-c3ccccc3)nc3cc(-c4cccc(Cl)c4)nn23)CC1 | x | x | n | n | n | 55
COc1ccccc1-n1ccnc(SCC(=O)NC2CCCC2)c1=O | n | n | n | n | n | n
c1ccc(N2CCN(c3ncnc4scc(-c5cccs5)c34)CC2)cc1 | n | n | n | n | n | 64
CC(C)N1C(=O)/C(=C/c2nc3ccccc3c(=O)n2-c2ccccc2)c2ccccc21 | n | n | n | n | x | n
Cc1nn(-c2ccccc2)c(C)c1NC(=O)COc1ccc(Br)cc1Cl | n | n | n | n | n | 78
Cc1noc(C)c1NC(=O)N(C)C[C@@H]1Oc2ccc(NC(=O)Nc3cccc4ccccc34)cc2C(=O)N([C@H](C)CO)C[C@@H]1C | x | x | x | x | n | x
O[C@H]1CN(CC2CCCCC2)[C@@H](c2ccc(Cl)cc2)C[C@@H]1n1cc(C2CC2)nn1 | x | x | n | 51.8 | n | n
CC(NC(=O)CSc1nc2ccccc2c(=O)[nH]1)c1ccccc1 (stereo unspecified) | n | n | n | n | n | n
COc1ccc(C(=O)/C=C/Nc2cc(C)on2)c(OC)c1 | -58.2 | n | n | n | x | n
COc1ccc(C(=O)Cn2c(C)nc([N+](=O)[O-])c2Br)cc1 | n | 172 | n | n | n | 50
